Format in all cases: functional
In test [1] the target is Solute carrier family 2, facilitated glucose transporter member 1 (Homo sapiens) (UniProt P11166). In words: ST_JUDE_LEISH: Cytotoxicity at 2uM final concentration against transgenic Leishmania Mexicana promastigotes LmGLUT1 that are glucose transport deficient and complemented with the human glucose transporter GLUT1. Activity is measured by DNA content using SYBR green in vitro.

In test [2] the target is Hexose transporter 1 (Plasmodium falciparum) (UniProt O97467). In words: ST_JUDE_LEISH: Cytotoxicity at 2uM final concentration against transgenic Leishmania Mexicana promastigotes LmPfHT that are glucose transport deficient and complemented with the Plasmodium falciparum hexose transporter. Activity is measured by DNA content using SYBR green in vitro.
Test [3] concerns the target Glucose transporter (Leishmania mexicana) (UniProt O61059). In words: ST_JUDE_LEISH: Cytotoxicity at 2uM final concentration against transgenic Leishmania Mexicana promastigotes LmGT2 that are glucose transport deficient and complemented with the L. Mexicana glucose transporter 2. Activity is measured by DNA content using SYBR green in vitro.

Chain of Solute carrier family 2, facilitated glucose transporter member 1 (Homo sapiens) (P11166 whole entry): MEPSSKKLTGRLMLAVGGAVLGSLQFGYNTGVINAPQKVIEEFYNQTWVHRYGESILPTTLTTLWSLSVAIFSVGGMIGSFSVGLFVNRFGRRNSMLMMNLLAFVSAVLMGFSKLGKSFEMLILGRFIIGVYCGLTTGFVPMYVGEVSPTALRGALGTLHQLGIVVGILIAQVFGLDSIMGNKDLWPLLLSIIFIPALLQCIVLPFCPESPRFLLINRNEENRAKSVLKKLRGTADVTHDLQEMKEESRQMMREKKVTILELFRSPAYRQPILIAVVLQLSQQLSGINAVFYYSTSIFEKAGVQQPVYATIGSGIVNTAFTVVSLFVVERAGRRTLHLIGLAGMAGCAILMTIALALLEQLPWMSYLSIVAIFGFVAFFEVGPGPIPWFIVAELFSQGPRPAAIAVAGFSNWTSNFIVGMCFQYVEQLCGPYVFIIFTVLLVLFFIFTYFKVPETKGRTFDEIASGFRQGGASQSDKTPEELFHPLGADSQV

Regarding `COc1ccc2ccccc2c1C=NN=c1cc[nH]c2ccc(F)cc12`, the inhibition in test [1] is 3.72%; in test [2], 2.24%; in test [3], 7.98%.
On the same counts, the results for `O=C(C=Cc1ccc(Cl)c(Cl)c1)NCCCCCN1CCC(CCCNS(=O)(=O)c2ccc(F)cc2)CC1` are 1.12%, -1.5% and -0.43%.
As to `CCN(CC)CCNc1ccnc2ccc3ccccc3c12`, the inhibition is 1.6% in test [1], 6.78% in test [2] and 2.97% in test [3].
`Cc1cc(C(=O)Nc2ccc3c(ccn3C3CCCN(Cc4ccc(C(F)(F)F)cc4F)CC3)c2)no1` (stereo not drawn): the inhibition is -0.37% in test [1], 0.5% in test [2] and -0.5% in test [3].
On the same counts, the results for `CSc1cccc(NC(=O)Nc2ccc(I)c(OCCN(C)C)c2)c1` are 4.88%, 4.31% and 3.56%.
In the case of `CC(C)C1=C[C@H]2C[C@]3(C4OCCO4)[C@@H]4CC[C@@H](C)[C@H]4C[C@@]2(C(=O)OCC2COCO2)[C@]13C(=O)OC(c1ccccc1)c1ccccc1` (stereo partly drawn), the inhibition is -1.18% in test [1], -2.48% in test [2] and -1.79% in test [3].
On the same counts, the results for `CC(C)(C)OC(=O)NCc1ccc(Nc2nnc(-c3cccc(C(=O)NCc4cc(C(F)(F)F)cc(C(F)(F)F)c4)c3)o2)cc1` are 7.94%, 7.58% and 5.41%.
On the same counts, the results for `CNC(=O)Cc1ccc(C(=O)Nc2cccc(-c3csc(-c4nc5ccccc5[nH]4)c3)c2)cc1` are -2.64%, -0.06% and 1.68%.
`CC(CN(C)C)C(=O)Nc1cccc(-c2ccc(-c3nc4cc(F)ccc4[nH]3)s2)c1` (stereo not drawn): the inhibition amounted to 3.85% in test [1], 2.55% in test [2] and 4.47% in test [3].
`CC(=O)Nc1cccc(-c2cn(-c3ccc(OCc4cccc(F)c4)c(Cl)c3)c3ncncc23)c1`: the inhibition in test [1] was 2.04%; in test [2], 0.08%; in test [3] it was -0.28%.
On the same counts, the results for `Cc1cccc2nc(-c3ccc(-c4cccc(NC(=O)Cc5c[nH]cn5)c4)cc3)[nH]c12` are 1.52%, 3.26% and -1.21%.
In the case of `COc1ccc(NC(=O)Nc2ccc(Nc3nc(C)cc(N4CCCC4)n3)cc2)cc1`, the inhibition was 4.49% in test [1], 3.69% in test [2] and 1.68% in test [3].
On the same counts, the results for `O=C(/C=C/c1ccc(Cl)c(Cl)c1)NCCCCCN1CCC(c2c[nH]c3ccc(O)cc23)CC1` are 2.16%, 1.31% and 1.25%.
On the same counts, the results for `Cc1cc(C(=O)NC2CCN(Cc3ccccc3)CC2)ccc1-c1nc2cc(Cl)c(Cl)cc2[nH]1` are 3.63%, -0.19% and 3.05%.
For `O=S(=O)(c1ccccc1OC(F)(F)F)C1CC2CCC(C1)N2S(=O)(=O)c1cccc(C(F)(F)F)c1` (stereo not drawn), the results for the inhibition in test [1], in test [2] and in test [3] were 0.7%, -0.63% and 0.73%, respectively.
On to `Cc1cc2cc(/C=C/C(=O)NC3CCC(CCN4CCc5ccc(C#N)cc5CC4)CC3)ccc2[nH]1` (stereo not drawn), for which the inhibition in test [1] is 9.08%; in test [2], 7.95%; in test [3], 8.66%.
On the same counts, the results for `CCC(CC)OC(=O)C(C)c1cccc(C(=O)c2ccccc2)c1` (stereo not drawn) are 2.22%, -0.21% and 1.64%.
Regarding `Cc1cccc(C(=O)Nc2ccnc(N3CCCN(Cc4cccc(O)c4)CC3)c2)c1`, the inhibition in test [1] is -0.1%; in test [2], 1.14%; in test [3], -0.7%.
Take `CC(C)c1ccc(NC(=O)c2cccc(CN3CCCN(Cc4cccc(O)c4)CC3)c2)cc1`: the inhibition in test [1] was 15.4%; in test [2] it was 12%; in test [3] it was 7.67%.
As for `Cc1cc(N2CCOCC2)nc(Nc2ccc(NC(=O)c3cccc4ccccc34)cc2)n1`, the figures for the inhibition in test [1], in test [2] and in test [3] were 7.25%, 8.47% and 5.87%, respectively.
On the same counts, the results for `O=C(Nc1ccsc1)Nc1cccc(-c2cccc(-c3nc4cc(F)ccc4[nH]3)c2)c1` are 2.33%, 2.8% and -5.19%.
With `COc1ccc(-c2cccc(NC(=O)c3ccc(Cl)cc3)c2)cc1CN1CCCC1`, the figures for the inhibition in test [1], in test [2] and in test [3] were 11.3%, 9.27% and 5.55%, respectively.
On the same counts, the results for `COc1ccc(NC(=O)[C@H](Cc2ccccc2)Nc2cc(C)nc(NCCc3cccs3)n2)cc1` are 2.27%, 2.32% and -0.24%.
On the same counts, the results for `C[C@@H](CC1CCCCC1)OC(=O)N(C)[C@@H]1CCN(C#N)C1` are 14.6%, 10.3% and 10.5%.
With `CCOC(=O)c1c(C)n(-c2ccc(Cl)cc2)c2ccc(OC(=O)C=Cc3ccccc3)cc12`, the inhibition stood at 2.75% in test [1], 5.54% in test [2] and 5.18% in test [3].
On the same counts, the results for `Cc1cc(N2CCN(C)CC2)nc2ccc(NC(=O)Cc3cccc(C(F)(F)F)c3)cc12` are 2.34%, 1.8% and 5.56%.
Take `COc1ccccc1CN1CCC(NC(=O)c2ccc(-c3cccc(C(F)(F)F)c3)s2)CC1`: the inhibition in test [1] was 3.7%; in test [2], 4.38%; in test [3], -4.28%.
With `COc1ccc2nc3cc(Cl)ccc3c(Nc3ccc(O)c(CN4CC5CCC(CC5)C4)c3)c2c1`, the inhibition was 4.99% in test [1], 4.24% in test [2] and 3.82% in test [3].
On the same counts, the results for `CC(=O)Nc1nc(C(=O)Nc2cccc(-c3ccc(-c4nc5cccc(C)c5[nH]4)s3)c2)cs1` are 6.86%, 11.9% and 8.32%.
On to `CC(Cc1ccc(NC(=O)c2ccc(CC(C)NCc3ccc(Cl)c(Cl)c3)cc2)cc1)NCCc1cccc(Cl)c1` (stereo not drawn), for which the inhibition was 1.59% in test [1], -0.71% in test [2] and -0.17% in test [3].
For the compound `CCCCCCCc1c(C)[nH]c2ccc(F)cc2c1=O`, the results for the inhibition in test [1], in test [2] and in test [3] were -0.05%, 0.32% and -0.32%, respectively.

(Values after ChEMBL document CHEMBL3433997, “St. Jude Leishmania screening dataset” (2016).)
